ChEMBL document CHEMBL1157539, “Thousands of chemical starting points for antimalarial lead identification” (Nature, 2010)

Columns and labels:
Format in all cases: functional
Plasmodium falciparum [1] = assay: GSK_TCMDC: Inhibition of Plasmodium falciparum 3D7 in whole red blood cells, using parasite LDH activity as an index of growth. Test compounds present at 2uM
Plasmodium falciparum [2] = assay: GSK_TCMDC: Inhibition of Plasmodium falciparum Dd2 in whole red blood cells, using parasite LDH activity as an index of growth. Test compounds present at 2uM
HepG2 = assay: GSK_TCMDC: Percent inhibition of human HepG2 cell line. Test compounds present at 10uM.

Compound	Inhibition (Plasmodium falciparum [1]) [%]	Inhibition (Plasmodium falciparum [2]) [%]	Inhibition (HepG2) [%]
Cn1cncc1-c1ccc2ncnc(Nc3ccc4c(cnn4Cc4ccccc4)c3)c2c1	100	99	1
O=C(Nc1cccc(Cl)c1)N(CCCn1ccnc1)Cc1csc(-c2ccc(CNCc3ccccc3)cc2)n1.O=C(O)C(F)(F)F	100	45	11
Cc1cc(Nc2ccc(C)c(C)c2)n2nc(C)nc2n1	95	45	10
CCN(CC)CCNC(=O)c1ccc(NC(=O)c2oc3c(Cl)cccc3c2C)cc1	98	68	24
Cc1cccc2nc(-c3ccc(-c4ccc(NC(=O)Nc5ccsc5)cc4)s3)[nH]c12	100	88	74
C[C@H](NC(=O)[C@H](CCCCNC(=O)OC(C)(C)C)NC(=O)OC(C)(C)c1ccc(-c2ccccc2)cc1)C(=O)OCc1ccccc1	97	1	4
CCOc1ccc(Nc2nc(N)c3ccccc3n2)cc1.Cl	90	6	28
CCCc1cc(=O)[nH]c(-n2nc(C)cc2NC(=O)c2cc3ccccc3o2)n1	90	63	39
COc1ccc(C2CC(=O)C3=C(C2)NC(C)=C(C(=O)OC2CCCC2)C3c2ccc(O)cc2)cc1OC (stereo unspecified)	97	92	0
Cc1ccc(C(=O)Nc2cccc([N+](=O)[O-])c2)cc1S(=O)(=O)N1CC(C)CC(C)C1 (stereo unspecified)	100	42	24
CC(C)(C)c1nn(-c2ccccc2)c2[nH]c(=O)c(CNC3CCCCC3)cc12	83	76	6
COc1c(Br)cc(Br)cc1-c1ccc(CN2CC3CCC2CC3)[nH]1.Cl	98	100	91
CC(C)(CNC(=O)[C@@H]1CCCN(CCOc2ccc(F)c(F)c2)C1)c1nc(-c2ccc(Cl)c(O)c2)c(-c2ccncc2)[nH]1.Cl	100	77	72
CN1CCC(N2CCN(Cc3cccc(-c4ccc(-c5nc6cc(C(F)(F)F)ccc6[nH]5)cc4)c3)CC2)CC1.O=C(O)C(F)(F)F	100	91	100
CCCCCc1cc(OC(=O)CCCN(CC)CC)c2c(c1)OC(C)(C)C=C2C1=CCN(Cc2ccc3ccccc3c2)CC1	100	92	94
O=C(Cc1cccs1)NCC(c1ccccc1Cl)c1c[nH]c2ccccc12 (stereo unspecified)	91	56	12
O=C(Nc1cccc(-c2ccc(CN3CCCC3)cc2)c1)c1ccc(Cl)cc1.O=C(O)C(F)(F)F	100	47	29
Cc1cc(-c2ccc(CNCCc3cccs3)cc2)ccc1S(=O)(=O)NCc1ccccc1.O=C(O)C(F)(F)F	94	0	28
COc1ccccc1C1CCN(C2CCC(NC(=O)/C=C/c3ccc(C(F)(F)F)cc3)CC2)CC1 (stereo unspecified)	88	7	57
COc1ccc(Cn2c(Nc3cccc(C(F)(F)F)c3)nc3cc(C(=O)NCCN4CCCC4)cnc32)cc1Cl	97	31	10
CN(C)CCc1coc2ccc(C(=O)Nc3ccc(-c4ccc(O)cc4)cc3)cc12	100	40	28
Fc1ccc2[nH]cc(CCNCc3ccc(-c4cccc(-c5nc6ccccc6[nH]5)c4)cc3)c2c1.O=C(O)C(F)(F)F	100	99	69
